Source: PubChem BioAssay (NCATS)
Records with an inconclusive call do not appear. Active and inactive are the calls of the source. Unless noted, calls come from the whole dose curve; as a rule, active = well fitted curve in the direction sought with a large enough effect; inconclusive = small, poorly fitted or top-dose-only effect, or another doubt; inactive = no such curve, though single readings can be large; an effect the other way counts as inactive or inconclusive.

Experiments:
[1] = qHTS Assay for Modulators of Human Peripheral Myelin Protein 22 (PMP22) Expression/Activity (AID 1967; active = well fitted curve in the direction sought with a large enough effect in the signal ratio; the % refers to the signal ratio)
How it was run: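 MSC80 mouse Schwann cells stably carrying Pmp22 promoter–green click beetle luciferase plus EF-alpha–red luciferase control were dosed for 24h at 37 °C. Dual-colour luminescence was filter-overlap corrected; %Activity came from green/red ratio versus untreated cells.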

[2] = biological target: RecQ-like DNA helicase BLM (Homo sapiens) (UniProt P54132); experiment: qHTS Validation Assay for Inhibitors of Bloom's syndrome helicase (BLM) (AID 2364)
How it was run: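 BLM 50 nM in 25 mM Tris-HCl pH 8.0, 5 mM NaCl, 2 mM MgCl2, 1 mM DTT, 0.01% Tween-20, 2.5 ug/ml poly(dI-dC); 15 min cpd preinc, RT. Start: 200 nM forked DNA + 2 mM ATP (final). TAMRA read, 2 reads 2 h apart.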

[3] = Cytometric Cell-Based qHTS for Inhibitors of the mTORC1 Signaling Pathway in MEF (Tsc2-/-, p53-/-) Cells (AID 2660);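 note: Tsc2 and p53 null MEFs carrying empty vector with compound for 24 h; percent of cells above a phospho-rpS6 to PI ratio cutoff in each well; series mostly up to about 38 µM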
From the text: NIH Molecular Libraries Probe Production Centers Network [MLPCN]
NIH Chemical Genomics Center [NCGC]
Assay Submitter (PI): Blenis, John; Hoffman, Greg; Harvard University
NCGC Assay Overview: The mammalian target of rapamycin (mTOR) is an intracellular serine/threonine kinase Aberrant regulation of mTOR signaling plays a causative role in a number of human diseases, including cancer, benign tumors such as lymphangioleiomyomatosis (LAM) and Tuberous Sclerosis Complex (TSC), and metabolic diseases such as diabetes and obesity. This project aims to identify inhibitors of ribosomal protein S6 (rpS6) phosphorylation. The phosphorylation of rpS6 is a key event downstream of mTOR activation. […]
For quantitative high throughput analysis of mTORC1 signaling, we developed a cell-based assay for immuno-fluorescence based detection of rpS6 phosphorylation on the Acumen Explorer that will be used a platform for the primary small molecule screen. […] The fluorescence emission from the Alexa-488 conjugated rpS6 phospho-235/236 antibody staining is selected using a […] band pass filter. Fluorescence emission from the PI stain is selected using a 575-640 nm band pass filter. The normalized phospho-S6 staining is calculated as the ratio of the integrated Alexa 488 intensity divided by the integrated PI intensity for the single concentration rapamycin control (7.5 nM) and DMSO columns. […]

RecQ-like DNA helicase BLM (Homo sapiens), sequence (P54132 whole entry, looked up): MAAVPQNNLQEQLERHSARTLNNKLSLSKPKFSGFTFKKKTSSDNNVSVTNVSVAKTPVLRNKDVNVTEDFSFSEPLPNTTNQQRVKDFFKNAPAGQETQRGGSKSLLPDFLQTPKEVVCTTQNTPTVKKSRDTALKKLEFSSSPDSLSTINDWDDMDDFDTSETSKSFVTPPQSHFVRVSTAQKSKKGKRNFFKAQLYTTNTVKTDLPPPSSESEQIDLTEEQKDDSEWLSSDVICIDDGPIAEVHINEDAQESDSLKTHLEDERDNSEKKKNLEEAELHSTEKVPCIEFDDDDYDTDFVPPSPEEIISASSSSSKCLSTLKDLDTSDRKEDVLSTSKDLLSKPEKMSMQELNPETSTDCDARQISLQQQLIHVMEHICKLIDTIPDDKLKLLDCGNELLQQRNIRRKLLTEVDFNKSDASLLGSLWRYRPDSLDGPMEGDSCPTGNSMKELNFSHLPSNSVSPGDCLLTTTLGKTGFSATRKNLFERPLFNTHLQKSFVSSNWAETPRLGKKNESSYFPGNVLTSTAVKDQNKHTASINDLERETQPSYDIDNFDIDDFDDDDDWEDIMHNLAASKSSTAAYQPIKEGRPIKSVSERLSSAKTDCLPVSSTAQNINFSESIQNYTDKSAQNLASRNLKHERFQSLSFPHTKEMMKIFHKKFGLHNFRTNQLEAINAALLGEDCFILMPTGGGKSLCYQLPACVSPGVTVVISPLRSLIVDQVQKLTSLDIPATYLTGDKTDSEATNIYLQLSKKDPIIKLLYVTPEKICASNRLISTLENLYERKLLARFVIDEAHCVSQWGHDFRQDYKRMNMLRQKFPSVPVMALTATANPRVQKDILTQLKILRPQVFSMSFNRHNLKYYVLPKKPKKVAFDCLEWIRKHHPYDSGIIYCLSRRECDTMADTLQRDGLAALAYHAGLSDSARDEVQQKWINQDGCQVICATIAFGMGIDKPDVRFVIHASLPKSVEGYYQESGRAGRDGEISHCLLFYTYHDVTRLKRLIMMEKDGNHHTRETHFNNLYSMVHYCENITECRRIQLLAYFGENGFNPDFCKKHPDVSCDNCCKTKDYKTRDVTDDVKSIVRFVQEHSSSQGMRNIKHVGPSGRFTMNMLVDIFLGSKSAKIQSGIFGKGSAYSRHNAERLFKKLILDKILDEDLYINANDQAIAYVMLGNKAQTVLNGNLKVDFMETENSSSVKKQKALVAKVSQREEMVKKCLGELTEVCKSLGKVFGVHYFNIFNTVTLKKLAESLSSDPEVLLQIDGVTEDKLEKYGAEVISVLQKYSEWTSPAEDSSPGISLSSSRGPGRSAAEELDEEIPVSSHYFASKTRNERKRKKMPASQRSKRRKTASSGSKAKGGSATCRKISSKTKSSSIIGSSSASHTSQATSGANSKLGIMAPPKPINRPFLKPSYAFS

## O=C(NCCNCC(O)COc1ccc(O)cc1)N1CCOCC1 (stereo not drawn)
[1]
  outcome: inactive

## C[C@@](Cc1ccc(O)c(O)c1)(NN)C(=O)O
[2]
  outcome: inactive

## Oc1ccc(/C=C/c2cc(O)cc(O)c2)cc1
[3]
  outcome: inactive
